Bioassay records as filed in PubChem.
Compounds with a hit are over-represented: about 19% of the library has one in this group of screens.
TDP1 cell noCPT: qHTS for Inhibitors of human tyrosyl-DNA phosphodiesterase 1 (TDP1): qHTS in cells in absence of CPT; DT40 Tdp1-/- hTDP1 cells, no CPT, ATP luminescence, 48 h; Potency, µM (highest dose often 46.2 µM), without a hit: at the highest dose activity change, negative = growth inhibition, most hits filed as inhibitors; hit rate 15% among 420,000; AID 686978, 2013; further: potency means the concentration at half of the fitted maximal effect; nearly all actives have a fitted effect of over 55% in size
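Growth kinetics read by CellTiter-Glo luminescence after ≥48 hr at 37 °C. Cells: DT40 Tdp1-/- stably carrying human TDP1, 400 per well, compound exposure in the absence of CPT (DMSO vehicle).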
HT1080 IDH1KD tx: toxicity to HT-1080 IDH1 knockdown cells (counter line); HT-1080 IDH1 knockdown viability, ATP luminescence, 48 h; Potency, µM (series often up to 46.1 µM), inactives show top-dose activity, negative = toxicity, usual class: cytotoxic; hit rate 2% among 360,000;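 further: potency means the concentration at half of the fitted maximal effect; 0% = DMSO wells and -100% = cell-free medium wells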
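% activity derives from luminescence (CellTiter-Glo), normalised to DMSO and no-cell wells. HT-1080-IDH1KD cells, 750/well, had 48 h compound exposure at 37 °C.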
DT40 TDP1 CPT: DT40-hTDP1 cell growth loss with CPT; chicken DT40 Tdp1-/-;hTDP1 cells + 20 nM CPT, ATP luminescence, 48 h; Potency, µM (highest dose often 46.2 µM), for the others: at the top dose activity change, negative = growth inhibition, hits mostly inhibitors; hit rate 12% among 420,000; further: potency means the concentration at half of the fitted maximal effect; nearly all actives have a fitted effect of over 55% in size
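Chicken DT40 Tdp1-/- cells complemented with human TDP1, 400 cells/well, exposed to compounds plus 20 nM camptothecin for at least 48 h at 37 C; viability read as ATP content by CellTiter-Glo luminescence.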
IL1B secr inh: inhibitors of inflammasome signaling (IL-1 beta secretion) | THP-1 LPS/ATP IL-1B secretion, AlphaLISA, 16 h; stronger effect = lower value | activity change, % at 57.5 µM | hit rate 4.7% among 360,000 | AID 743279; in the data active means activity change below about -50%; inconclusive means mostly about -30% to -49%
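THP-1 cells pretreated 1 hr with compounds (up to 57.5 uM final), then stimulated with LPS (250 ng/mL final) plus ATP (1.25 mM final); secreted IL-1B measured by AlphaLISA after 16 hr, decreased signal indicating inhibition.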
HT1080NT lethal: kills 2HG-producing HT-1080-NT fibrosarcoma cells; HT-1080-NT fibrosarcoma viability, CellTiter-Glo ATP luminescence, 48 h; Potency, µM (top dose mostly 46.1 µM), inactives show at the highest dose activity, negative = less viability, most hits filed as cytotoxic; hit rate 1.6% among 360,000; AID 686970;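 further: NT is the 2HG producing partner of a matched IDH1 knockdown line; potency means the concentration at half of the fitted maximal effect; 0% = DMSO-treated cells and -100% = media-only wells without cells; nearly all actives have a fitted effect of over 55% in size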
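Read-out is CellTiter-Glo luminescence after 10 minutes at room temperature, following 48 hours' compound treatment of HT-1080-NT cells (750 cells/well, RPMI, 5% FBS, 37 degrees C).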
Numbers without * were called inactive; ? = inconclusive; . = not tested or not shown; [ ] = another dose, or the depositor's remark. Unless noted, the call rests on the fitted dose curve; in most records, active means well fitted curve in the direction sought with a large enough effect; inconclusive means small, poorly fitted or top-dose-only effect, or another doubt; inactive means no such curve, though single readings can be large; an effect the other way counts as inactive or inconclusive. Unless noted, on the % scale 0 is the no-effect control and ±100 the full control effect.

SMILES	TDP1 cell noCPT	HT1080 IDH1KD tx	DT40 TDP1 CPT	IL1B secr inh	HT1080NT lethal
O=C(COC(=O)C1CC1)Nc1c(Cl)cccc1C(F)(F)F	5%	14%	-2%	-4	3%
Cc1cc(C)n(-c2nc3ccccc3nc2N2CCCC2)n1	-20%	0%	-16%	11	14%
COCCn1c(C)cc(C(=O)COC(=O)c2cccnc2SC)c1C	16µM*	2%	?	7	15%
Cc1ccc(C)c(N2CCN(CCCNc3ncnc4onc(-c5ccc(Cl)cc5)c34)CC2)c1	16µM*	.	?	.	.
COc1ccc(Cl)cc1NC(=O)C/C(C)=N/NC(=O)c1ccc(O)cc1	0%	-25%	1%	34	-20%
O=c1oc(-c2ccco2)nc2c1cnn2-c1ccccc1	?	-2%	?	-19	6%
Cc1ccc(NC(=O)CC(=O)c2ccccc2)cc1C	?	-9%	?	-12	9%
Cc1ccc(Sc2ncccc2C(=O)NCC(c2ccc(F)cc2)N2CCOCC2)c(C)c1 (stereo not drawn)	?	-14%	15µM*	-5	0%
Cc1ccc(-n2ncc(C(=O)NCCN3CCc4ccccc4C3)c2C2CCN(C(=O)OC(C)(C)C)CC2)cc1C	21µM*	.	16µM*	.	.
O=C(Nc1ccc(Br)cc1)c1cnc[nH]1	3%	1%	0%	22	0%
Cc1cc(C)nc(Sc2nc(Cl)nc(N(c3ccccc3)c3ccccc3)n2)n1	?	4%	?	-97*	-3%
Oc1ccccc1C1SC(c2ccccc2O)SC(c2ccccc2O)S1 (stereo not drawn)	?	?	?	-89*	15µM*
COc1ccc(CCNC(=O)CN2C(=O)COc3ccc(C)cc32)cc1OC	-19%	.	-2%	.	.
Cc1ccc(C)c(NC(=O)c2cc(=O)c3cc(C)cc(C)c3o2)c1	-7%	.	-1%	.	.
CC(C)COc1cccc(C(=O)Nc2ccc(N3CCOCC3)cc2N2CCOCC2)c1	13µM*	6%	?	-27	10%
CCOc1ccc(CCNC(=O)c2cnc3c(-c4ccc(F)cc4)c(C)nn3c2C)cc1OCC	18µM*	.	16µM*	.	.
Cc1cccc(C)c1NC(=O)C1C(c2ccc3c(c2)OCO3)=Nc2ccccc2N1C(=O)c1ccccc1 (stereo not drawn)	1.5µM*	-1%	5.2µM*	-23	-3%
CC1C(=O)Nc2ccccc2N1C(=O)c1ccc(O)cc1 (stereo not drawn)	5%	10%	5%	-19	3%
CCOc1ccc(/C=C2/C(=O)N(c3ccc(OC)cc3)C(=S)N2CC(=O)OC)cc1OCC	?	-7%	?	29	-11%
CC(O)c1cccc(-c2ccc(CN3C[C@]4(CO)O[C@@H](CO)C[C@@H]4S3(=O)=O)cc2)c1 (stereo partly drawn)	-24%	12%	?	-3	11%
CCc1ccccc1NC(=O)N1CCc2c([nH]c3ccccc23)C1c1ccc(C)cc1 (stereo not drawn)	15µM*	.	16µM*	.	.
COc1ccc(CSc2nnnn2-c2ccccc2)cc1	-20%	1%	-14%	-8	3%
COc1ccc(NC(=O)C2(C)CCCN(C(C)C)C2)cc1OC (stereo not drawn)	-2%	0%	-3%	103	12%
O=C(NCc1n[nH]c(=S)n1-c1ccc(Br)cc1)c1ccc(S(=O)(=O)N2CCOCC2)cc1	-11%	14%	-11%	14	8%
Cc1ccc(NNC(=O)c2ccno2)cc1Cl	10µM*	3.7µM*	?	49	?
SMILES	TDP1 cell noCPT	HT1080 IDH1KD tx	DT40 TDP1 CPT	IL1B secr inh	HT1080NT lethal
Cc1cc(NC(=O)c2ccccc2[N+](=O)[O-])ccc1Br	-2%	-18%	-7%	-29	-12%
CC(Sc1ccc(Cl)cc1)C(=O)NNC(=O)c1ccccc1O (stereo not drawn)	7.3µM*	?	16µM*	163	?
Cc1ccc(Cn2c(=N)n(CC(O)c3ccco3)c3ccccc32)cc1 (stereo not drawn)	16µM*	?	-84%	-74*	?
O=C(COc1ccc2ccc(=O)oc2c1)N1CCN(c2ccc(F)cc2)CC1	23µM*	5%	?	-15	-8%
CC[C@@H]1CC2=C(C(=O)OC(C)(C)O2)[C@H](c2ccc(F)cc2)O1	0%	18%	0%	0	16%
CCc1ccc(S(=O)(=O)Nc2c(NC3CCCCC3)c3ccccc3oc2=O)cc1	?	-15%	?	-63*	-23%
CCC(C)c1ccc(OCCn2cc(/C=N/NC(=O)CSc3nnc(C)s3)c3ccccc32)cc1 (stereo not drawn)	?	-30%	?	30	-30%
COc1ccc(CN2C(=O)C(CC(=O)NC(c3ccccc3)c3ccccc3)CC(C(=O)N(C(C)C)C(C)C)=C2C)cc1 (stereo not drawn)	?	-8%	?	?	-15%
Cc1ccc(NC(=O)C(=O)NCCN2CCN(C(=S)Nc3ccccc3)CC2)cc1	?	0%	?	-8	5%
COc1ccc(CN2CCC(n3cc(C(=O)N4CCCC4)nn3)CC2)c(OC)c1C	-19%	.	0%	.	.
COc1cc(C=O)ccc1OCC(=O)Nc1cccc(S(=O)(=O)N(C)c2ccccc2)c1	12µM*	-2%	?	-8	6%
COc1ccc(C2CC(c3ccc(C)cc3)=NN2C(=O)c2ccccc2)cc1 (stereo not drawn)	15µM*	?	21µM*	?	?
